An excerpt weighted towards active compounds, which were near 21% of everything screened.
Pf growth 48h – P. falciparum growth inhibition at 48 hours (one generation). P. falciparum luciferase growth in erythrocytes, 48 h. Potency, µM (top dose mostly 28.7 µM), inactives show at the top dose activity change, negative = inhibition, usual class: inhibitors. actives 5.9% (n = 310,000). AID 504832; further: potency means the concentration at half of the fitted maximal effect; on the % scale 0 is the no-effect control and ±100 the full control effect
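Luminescence readout; reporter = integrated firefly luciferase in P. falciparum. RBC culture at 2% hematocrit, 0.1% parasitemia final, 37 C/5% CO2; decreased signal taken as growth inhibition.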
CHX counter – affects cycloheximide protein synthesis inhibition readout, counter-screen; cell reporter, cycloheximide protein synthesis inhibition counterscreen; max response, %; actives 12% (n = 300,000); in the data active means max response mostly above about 13%, no sharp cut-off; inactive means mostly below about 14%; further: read at 38.3 µM for the half of the compounds with a filed dose; 0% is about no effect
Pf growth 96h – P. falciparum growth inhibition at 96 hours; P. falciparum luciferase reporter growth, 96 h; Potency, µM (titrated, usually from 28.7 µM), without a hit: at the highest dose activity change, negative = inhibition, hits mostly inhibitors; actives 6.9% (n = 320,000); AID 504834; further: potency means the concentration at half of the fitted maximal effect; on the % scale 0 is the no-effect control and ±100 the full control effect
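Infected RBCs, 2% Hct / 0.05% parasitemia final; luciferase-reporter P. falciparum; cpd 96 h, 37 C, 5% CO2; luciferase detection reagent; luminescence.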
NS1 function inh – inhibitors of influenza NS1 protein function. Potency, µM (top dose mostly 46.1 µM), without a hit: at the highest dose activity, positive = more growth. actives 0.4% (n = 270,000); calls by dose curve; further: potency means the concentration at half of the fitted maximal effect; actives are rising curves; nearly all actives have a fitted effect of over 50% in size
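Read-out: OD600 growth recovery of NS1-expressing budding yeast. Cells grown overnight at 30C in -URA glucose medium, washed, resuspended and diluted 1:100 in 2% galactose assay medium, pH 6.0. Same strain lacking NS1 served as positive control.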
Shiga toxin inh – blocks Shiga toxin action in Vero cells | Vero cells, Shiga toxin protein synthesis inhibition reporter | inhibition, % at 38.7 µM | actives 9.2% (n = 290,000); in the data active means inhibition mostly above about 28%, no sharp cut-off; inactive means mostly below about 43%; further: 0% is about no effect
Sm TGR block – inhibitors of Schistosoma mansoni thioredoxin glutathione reductase; actives 3% (n = 360,000); Q962Y6; Potency, µM (series often up to 114 µM), for inactives: at the highest dose activity change, negative = inhibition, hits mostly inhibitors; purified TGR, DTNB reduction, TNB absorbance 405 nm; further: potency means the concentration at half of the fitted maximal effect; on the % scale 0 is the no-effect control and ±100 the full control effect; nearly all actives have a fitted effect of over 60% in size
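First, TGR (20 nM dispensed) and NADPH were mixed with compound. Second, a 15 min room-temperature incubation followed. Third, further NADPH and then DTNB were added to start the reaction. Finally, TNB absorbance was monitored kinetically.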
Numbers without * were called inactive. Unless noted, the call rests on the fitted dose curve; in most records, active means well fitted curve in the direction sought with a large enough effect; inconclusive means small, poorly fitted or top-dose-only effect, or another doubt; inactive means no such curve, though single readings can be large; an effect the other way counts as inactive or inconclusive.

Results for O=C(CSc1nc2cc(Cl)c(Cl)cc2[nH]1)c1ccc2c(c1)OCO2 ?
Pf growth 48h: 4.1µM*; CHX counter: 2; Pf growth 96h: 4.7µM*; NS1 function inh: 6%; Shiga toxin inh: 20; Sm TGR block: 6%

How did Cc1cccc(C(=O)Nc2cccc(C(=O)OCc3cc(=O)n4nc(C(C)C)sc4n3)c2)c1 do in these assays?
Sm TGR block: -9%

How did CCC(Sc1nnc2c3ccccc3n(CC)c2n1)C(=O)Nc1sc2c(c1C#N)CCCC2 (stereo unspecified) do in these assays?
Pf growth 48h: 29%; CHX counter: -4; NS1 function inh: 8%; Shiga toxin inh: -4; Sm TGR block: -7%

How did COc1ccc(-c2cc(C(=O)N/N=C(\C)c3cccnc3)c3cc(C)ccc3n2)cc1OC do in these assays?
Pf growth 48h: inconclusive; CHX counter: -3; Pf growth 96h: inconclusive; NS1 function inh: 13%; Shiga toxin inh: -6; Sm TGR block: -24%

How did CCOc1cccc(OCCn2cnc3ccccc3c2=O)c1 do in these assays?
Pf growth 48h: 68%; CHX counter: 13; Pf growth 96h: 10µM*; NS1 function inh: -1%; Shiga toxin inh: 35*; Sm TGR block: -3%

How did C=C1c2cccc(C(F)(F)F)c2O[C@H](C(=O)OCC)C1OC (mixture of isomers) do in these assays?
CHX counter: 0; Shiga toxin inh: inactive

What do the screens show for `Cc1cc(=O)[nH]c(N/N=C/c2ccc(O)c(O)c2)n1`?
Pf growth 48h: inconclusive; CHX counter: -5; Pf growth 96h: 4%; NS1 function inh: 5%; Shiga toxin inh: 10; Sm TGR block: -25%

What do the screens show for `CN(CCc1ccccn1)c1ncnc2[nH]ncc12`?
Pf growth 48h: 41%; CHX counter: 19; Pf growth 96h: 3%; NS1 function inh: -1%; Shiga toxin inh: 33*; Sm TGR block: 5%

What do the screens show for `O=C(O)/C=C/C(=O)Nc1ccc2nccnc2c1`?
Pf growth 48h: 2%; CHX counter: 23*; Pf growth 96h: -9%; NS1 function inh: -5%; Shiga toxin inh: 46; Sm TGR block: -35%

How did Cc1ccc(S(=O)(=O)Nc2ccc(C(=O)NCCCN3CCOCC3)cc2)cc1[N+](=O)[O-] do in these assays?
Pf growth 48h: 38%; Pf growth 96h: -6%; Sm TGR block: 1%

What do the screens show for `CC(C)N(C(=O)CSc1nnc(Cc2csc(Nc3ccccc3)n2)o1)C(C)C`?
Pf growth 48h: inconclusive; CHX counter: 12; Pf growth 96h: 3%; Shiga toxin inh: 18; Sm TGR block: -5%

What do the screens show for `COC1CCCCC1Nc1ccc(C)c(C)c1` (stereo unspecified)?
Pf growth 48h: -6%; CHX counter: -3; Pf growth 96h: 2.1µM*; NS1 function inh: -7%; Shiga toxin inh: 10; Sm TGR block: 4%

How did c1ccc(-c2nc(C3CCCCC3)no2)cc1 do in these assays?
Pf growth 48h: 45%; CHX counter: 28*; Pf growth 96h: 65%; NS1 function inh: inconclusive; Shiga toxin inh: 45*; Sm TGR block: -2%

Results for CCOc1ccc(NC(=O)CN2C(=O)NC(C)(c3ccc(OC(F)F)cc3)C2=O)cc1 (stereo unspecified) ?
Pf growth 48h: 1µM*; CHX counter: -3; Pf growth 96h: inconclusive; NS1 function inh: -4%; Shiga toxin inh: 23; Sm TGR block: inconclusive

How did COc1ccc(CCC(=O)NCc2ccc3c(c2)CCN3C(=O)c2cccc(C)c2)cc1 do in these assays?
Sm TGR block: 1%

What do the screens show for `Cc1cccc(N2CCN(CC(=O)N(C3CCCC3)C3CCS(=O)(=O)C3)CC2)c1C` (stereo unspecified)?
Pf growth 48h: 10µM*; Pf growth 96h: inconclusive; Sm TGR block: -20%

Results for CN(C)CCC(=O)N1c2ccccc2Sc2ccc(Cl)cc21 ?
Pf growth 48h: inconclusive; CHX counter: -8; Pf growth 96h: 16%; NS1 function inh: 0%; Shiga toxin inh: -6

What do the screens show for `Cc1ccc(S(=O)(=O)N2CCC(=O)N(C(COC(=O)Nc3ccccc3)Cc3ccccc3)CC2)cc1` (stereo unspecified)?
Pf growth 48h: inconclusive; CHX counter: 11; Pf growth 96h: 15µM*; NS1 function inh: 19%; Shiga toxin inh: 21; Sm TGR block: -8%

What do the screens show for `Cc1ccc(C(=O)Nc2cccc(C(=O)NCc3ccccc3)c2)o1`?
Pf growth 48h: inconclusive; CHX counter: -2; NS1 function inh: -47%; Shiga toxin inh: 21; Sm TGR block: -4%

Results for COc1ccccc1NC(=O)N1CCCC(c2nc3c(nnn3Cc3ccc(C)cc3)c(=O)[nH]2)C1 (stereo unspecified) ?
Pf growth 48h: 9.3µM*; CHX counter: -3; Pf growth 96h: -6%; NS1 function inh: 2%; Shiga toxin inh: -10; Sm TGR block: 4%

How did O=C(Nc1ccccc1)/C(=C\c1cccs1)NC(=O)c1ccccc1 do in these assays?
Pf growth 48h: 20%; CHX counter: 3; Pf growth 96h: 1.5µM*; NS1 function inh: -2%; Shiga toxin inh: -3; Sm TGR block: -5%

How did COc1ccc(/C=C(\C#N)c2nc3ccc(C)cc3[nH]2)cc1Oc1ccc(C(F)(F)F)cc1[N+](=O)[O-] do in these assays?
Pf growth 48h: inconclusive; CHX counter: 12; Pf growth 96h: inconclusive; NS1 function inh: 1%; Shiga toxin inh: -12; Sm TGR block: 2%

How did CCc1noc(C)c1C(=O)N1CCCSC1=Nc1ccccc1Cl do in these assays?
Pf growth 48h: inconclusive; Pf growth 96h: inconclusive; Sm TGR block: 1%

What do the screens show for `CCC(=O)C1CCCN(C(=O)CCc2nnc(C3(c4ccc(Cl)cc4)CCC3)o2)C1` (stereo unspecified)?
Pf growth 48h: 3%; CHX counter: 57*; Pf growth 96h: 36%; NS1 function inh: 1%; Shiga toxin inh: 80*; Sm TGR block: -16%

How did Cn1cc(/C=N/Nc2ccccc2)c2ccccc21 do in these assays?
Pf growth 48h: inconclusive; CHX counter: 4; Pf growth 96h: inconclusive; NS1 function inh: -4%; Shiga toxin inh: 29; Sm TGR block: -2%

Results for CCS(=O)(=O)c1ccc(-c2cccc(NC(=O)COc3ccc(Cl)cc3)c2)nn1 ?
Pf growth 48h: 0%; CHX counter: -3; Pf growth 96h: inconclusive; NS1 function inh: -11%; Shiga toxin inh: -7; Sm TGR block: -16%

What do the screens show for `Cc1ccccc1NC(=O)CS(=O)(=O)c1cccc2nsnc12`?
Sm TGR block: -12%

How did COc1ccc(CNC(=O)C2CCCN(c3nccc(C)n3)C2)cc1 (stereo unspecified) do in these assays?
Pf growth 48h: -19%; CHX counter: -5; Pf growth 96h: -11%; NS1 function inh: 9%; Shiga toxin inh: 7; Sm TGR block: -3%

Results for Cc1ccc(C(=O)OCC(=O)N2CCc3ccccc32)cc1 ?
Pf growth 48h: 142%; CHX counter: 34*; Pf growth 96h: 66%; NS1 function inh: -10%; Shiga toxin inh: 152*; Sm TGR block: 17%

What do the screens show for `COc1ccccc1CN1CC(C(=O)NCCc2ccc(C)o2)CCC1=O` (stereo unspecified)?
Pf growth 48h: -18%; CHX counter: 13; Pf growth 96h: 9.3µM*; NS1 function inh: -10%; Shiga toxin inh: -3; Sm TGR block: 25µM*

High-throughput results as filed in PubChem BioAssay.
